Records with an inconclusive call do not appear. A call without a number means that no potency is given here. Activity calls are given as the source filed them. Calls follow the shape of the dose curve; as a rule, active = well fitted inhibition curve with a large enough effect; inconclusive = small, poorly fitted or top-dose-only effect; inactive = flat fitted curve, though single readings scatter. Where a SMILES comes first, the peptide text is derived from it. Bridges are numbered along the chain shown (N, C = ends). [ ]: non-standard residue; d: D form. The star is where a group is joined. Dab(CH2SO3H) = N[C@@H](CCNCS(=O)(=O)O)C(=O)O; X3 = CC[C@@H](C)CCCCC(=O)*; Dab = NCC[C@H](N)C(=O)O
Molecular target: Voltage-gated inwardly rectifying potassium channel KCNH2 (Homo sapiens) (UniProt Q12809)
Test: qHTS Assay for Small Molecule Inhibitors of the Human hERG Channel Activity (AID 588834);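 also: lower thallium flux fluorescence means stronger hERG block; nearly all actives have a fitted effect of over 50% in size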
Conditions: U2OS BacMam hERG, FluxOR thallium flux fluorescence; series mostly up to 46.1 µM
Outline: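 hERG block measured as reduced thallium-dye (FluxOR) fluorescence after stimulation buffer addition, read over 2 min. Cells were hERG-BacMam-transduced U2OS exposed to compound ~10 min […]; concentration-response fitted with Hill equation for AC50.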
Potency is read from the fitted curve at half-maximal effect.

Voltage-gated inwardly rectifying potassium channel KCNH2 (Homo sapiens), sequence (Q12809 whole entry, looked up): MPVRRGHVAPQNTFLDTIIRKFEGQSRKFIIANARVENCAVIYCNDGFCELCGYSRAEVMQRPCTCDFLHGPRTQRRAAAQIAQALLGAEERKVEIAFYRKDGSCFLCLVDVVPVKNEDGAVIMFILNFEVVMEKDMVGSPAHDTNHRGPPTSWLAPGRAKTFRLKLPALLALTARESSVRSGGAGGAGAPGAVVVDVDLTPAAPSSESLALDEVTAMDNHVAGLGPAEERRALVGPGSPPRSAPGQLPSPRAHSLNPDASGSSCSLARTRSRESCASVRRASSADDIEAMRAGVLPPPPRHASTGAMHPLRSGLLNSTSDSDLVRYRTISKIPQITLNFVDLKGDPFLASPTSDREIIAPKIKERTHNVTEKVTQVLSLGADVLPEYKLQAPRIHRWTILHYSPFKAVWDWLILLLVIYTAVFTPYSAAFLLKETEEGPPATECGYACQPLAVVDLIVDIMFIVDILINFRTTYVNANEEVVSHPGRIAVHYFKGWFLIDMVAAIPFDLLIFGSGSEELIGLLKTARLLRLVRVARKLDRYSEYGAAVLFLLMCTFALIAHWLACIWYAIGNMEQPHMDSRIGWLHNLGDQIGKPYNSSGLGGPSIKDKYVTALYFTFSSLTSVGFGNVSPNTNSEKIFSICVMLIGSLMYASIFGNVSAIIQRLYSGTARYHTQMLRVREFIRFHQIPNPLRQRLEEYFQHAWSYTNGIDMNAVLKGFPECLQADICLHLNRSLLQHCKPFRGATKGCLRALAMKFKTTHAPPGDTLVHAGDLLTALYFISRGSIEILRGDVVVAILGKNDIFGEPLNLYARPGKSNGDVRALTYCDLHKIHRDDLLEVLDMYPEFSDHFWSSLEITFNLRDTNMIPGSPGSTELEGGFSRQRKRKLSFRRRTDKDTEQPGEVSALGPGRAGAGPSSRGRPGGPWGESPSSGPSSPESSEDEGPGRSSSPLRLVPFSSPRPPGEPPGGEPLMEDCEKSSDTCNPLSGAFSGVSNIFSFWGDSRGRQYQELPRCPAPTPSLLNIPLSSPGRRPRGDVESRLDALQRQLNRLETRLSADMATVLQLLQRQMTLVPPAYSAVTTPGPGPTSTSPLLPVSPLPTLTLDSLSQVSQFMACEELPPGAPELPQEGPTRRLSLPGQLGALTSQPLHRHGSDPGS

Structure (SMILES)	Potency
CC[C@@H](C(=O)O)[C@@H]1O[C@@H]([C@@H](C)[C@H](O)[C@H](C)C(=O)[C@H](CC)[C@H]2O[C@]3(C=C[C@@H](O)[C@]4(CC[C@@](C)([C@H]5CC[C@](O)(CC)[C@H](C)O5)O4)O3)[C@H](C)C[C@@H]2C)[C@@H](C)C[C@@H]1C	inactive
CCCCCCCCCCCC[n+]1ccc2ccccc2c1	3160 nM (active)
CC(C)(C)C(=O)OCOC(=O)[C@@H]1N2C(=O)[C@@H](N=CN3CCCCCC3)[C@H]2SC1(C)C	inactive
CC1(C)S[C@@H]2[C@H](NC(=O)Cc3ccccc3)C(=O)N2[C@H]1C(=O)O	inactive
C[C@@H]1CCC2[C@@H](C)[C@@H](O)O[C@@H]3O[C@@]4(C)CC[C@@H]1[C@@]23OO4 (some centres not stated)	inactive
CO[C@H](C(=O)[C@@H](O)[C@@H](C)O)C1Cc2cc3cc(O[C@H]4C[C@@H](O[C@H]5C[C@@H](O)[C@H](O)[C@@H](C)O5)[C@@H](O)[C@@H](C)O4)c(C)c(O)c3c(O)c2C(=O)[C@H]1O[C@H]1C[C@@H](O[C@H]2C[C@@H](O[C@H]3C[C@](C)(O)[C@H](O)[C@@H](C)O3)[C@H](O)[C@@H](C)O2)[C@H](O)[C@@H](C)O1 (some centres not stated)	inactive
C[C@]12CCC(=O)C=C1CC[C@@H]1[C@@H]2[C@@H](O)C[C@@]2(C)[C@H]1CC[C@]2(O)C(=O)COP(=O)(O)O	inactive
CC[C@@H](C)CCCCC(=O)N[C@@H](CCNCS(=O)(=O)O)C(=O)N[C@H](C(=O)N[C@@H](CCNCS(=O)(=O)O)C(=O)N[C@H]1CCNC(=O)[C@H]([C@@H](C)O)NC(=O)[C@H](CCNCS(=O)(=O)O)NC(=O)[C@H](CCNCS(=O)(=O)O)NC(=O)[C@H](CC(C)C)NC(=O)[C@@H](CC(C)C)NC(=O)[C@H](CCNCS(=O)(=O)O)NC1=O)[C@@H](C)O (X3-[Dab(CH2SO3H)]T[Dab(CH2SO3H)][Dab][Dab(CH2SO3H)][dL]L[Dab(CH2SO3H)][Dab(CH2SO3H)]T; lactam 4-C)	inactive
CC[C@@H](C(=O)[C@@H](C)[C@@H](O)[C@H](C)CCc1ccc(C)c(O)c1C(=O)O)[C@H]1O[C@](CC)([C@H]2CC[C@](O)(CC)[C@H](C)O2)C[C@@H]1C	inactive
Nc1ncnc2c1ncn2[C@@H]1O[C@H](COP(=O)(O)OP(=O)(O)OP(=O)(O)O)[C@@H](O)[C@H]1O	inactive
CC(=O)O[C@]1(C(C)=O)CC[C@H]2[C@@H]3CCC4=CC(=O)CC[C@]4(C)[C@@]3(F)[C@@H](O)C[C@@]21C	inactive
Cc1cc(CC(C)CC(C)(C)C)n(O)c(=O)c1 (configuration not stated) (tested in a mixture with another compound)	inactive
O=C(O)C[C@H](O)C[C@H](O)/C=C/c1c(C2CC2)nc2ccccc2c1-c1ccc(F)cc1	inactive
CC[N+](CC)(CC)CCC(O)(c1ccccc1)C1CCCCC1 (configuration not stated)	inactive
O=C(O)C1CCCN1 (configuration not stated)	inactive
CO[C@H]1C[C@@H]2CC[C@@H](C)[C@@](O)(O2)C(=O)C(=O)N2CCCC[C@H]2C(=O)O[C@H]([C@H](C)C[C@@H]2CC[C@@H](OCCO)[C@H](OC)C2)CC(=O)[C@H](C)/C=C(\C)[C@@H](O)[C@@H](OC)C(=O)[C@H](C)C[C@H](C)/C=C/C=C/C=C/1C	inactive

Structure (SMILES)	Potency
CO[C@H]1C=CO[C@@]2(C)Oc3c(C)c(O)c4c(O)c(c(/C=N/N5CCN(C6CCCC6)CC5)c(O)c4c3C2=O)NC(=O)/C(C)=C\C=C[C@H](C)[C@H](O)[C@@H](C)[C@@H](O)[C@@H](C)[C@H](OC(C)=O)[C@@H]1C	inactive
CC(=O)OCC(=O)[C@@]1(O)CC[C@H]2[C@@H]3C[C@H](C)C4=CC(=O)C=C[C@]4(C)[C@H]3[C@@H](O)C[C@@]21C	inactive
C[C@@H]1[C@H](O)[C@@H](C)/C=C/C=C\C=C\C=C\C=C\C=C\C=C\[C@H](O[C@@H]2O[C@H](C)[C@@H](O)[C@H](N)[C@@H]2O)C[C@@H]2O[C@](O)(C[C@@H](O)C[C@@H](O)[C@H](O)CC[C@@H](O)C[C@@H](O)CC(=O)O[C@H]1C)C[C@H](O)[C@H]2C(=O)O (stereo in doubt)	inactive
OCCO[C@@H]1[C@@H](O)[C@H](O)[C@@H](CO)O[C@@H]1O	inactive
CCC1OC(=O)C[C@@H](O)[C@H](C)[C@@H](O[C@@H]2O[C@H](C)C[C@H](N(C)C)[C@H]2O)[C@@H](CC=O)C[C@@H](C)C(=O)/C=C/[C@]2(C)OC2C1C (some centres not stated)	inactive
COC(=O)CCC(=O)CN	inactive
CC(=O)Oc1cc(C)c(OC(C)=O)c2ccccc12	inactive
CCC(=O)O[C@@H]1CC(=O)O[C@H](C)C/C=C/C=C/[C@H](O)[C@H](C)C[C@H](CC=O)[C@H](O[C@@H]2O[C@H](C)[C@@H](O[C@H]3C[C@@](C)(O)[C@@H](OC(=O)CC)[C@H](C)O3)[C@H](N(C)C)[C@H]2O)[C@H]1OC	inactive
NC1C2CN(c3nc4c(cc3F)c(=O)c(C(=O)O)cn4-c3ccc(F)cc3F)CC12 (configuration not stated)	inactive
CO[C@H]1C=CO[C@@]2(C)Oc3c(C)c(O)c4c(O)c(c5c(c4c3C2=O)=NC2(CCN(CC(C)C)CC2)N=5)NC(=O)/C(C)=C\C=C/[C@H](C)[C@H](O)[C@@H](C)[C@@H](O)[C@@H](C)[C@H](OC(C)=O)[C@@H]1C	inactive
O=S(=O)(O)c1ccc2c(N=Nc3ccc(S(=O)(=O)O)c4ccccc34)c(O)c(S(=O)(=O)O)cc2c1	inactive
C[C@]12C=CC(=O)N[C@@H]1CC[C@@H]1[C@@H]2CC[C@]2(C)[C@@H](C(=O)Nc3cc(C(F)(F)F)ccc3C(F)(F)F)CC[C@@H]12	2510 nM (active)
COc1cc2c(cc1O)CCN[C@]21CS[C@@H]2c3c(OC(C)=O)c(C)c4c(c3[C@H](COC1=O)N1[C@@H]2[C@H]2c3c(cc(C)c(OC)c3O)C[C@@H]([C@@H]1O)N2C)OCO4	inactive
CCCCCC(CC)COC(=O)CC(C(=O)OCC(CC)CCCC)S(=O)(=O)O (configuration not stated)	inactive
CCCCCCC(O)C/C=C/CCCCCCCC(=O)O (configuration not stated)	inactive
CCOC(=O)O[C@]1(C(=O)COC(=O)CC)CC[C@H]2[C@@H]3CCC4=CC(=O)C=C[C@]4(C)[C@H]3[C@@H](O)C[C@@]21C	inactive

From PubChem BioAssay (NCATS)
